Activity calls are given as the source filed them.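 The calls were made as follows: active = compounds whose fitted half-maximal cell-killing potency is at most twice their top tested dose; inconclusive = flat curve with 30 to 70% signal loss, or poor fit; inactive = the rest.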

A short description of this test: HEK293 cell cytotoxicity, dose response, cytotoxicity control, HEK293T, ATP luminescence, dry powder (AID 652119). The settings on record: HEK293T viability, CellTiter-Glo ATP luminescence, 48 h; series mostly up to 26 µM.
In the case of `O=C(N1CCCC1)C1(CCOc2ccccc2)CCN(Cc2ccc(O)c(Cl)c2)CC1`, the call was inactive. Consider `C=CCOc1ccc(CN2CCC(CCOc3ccccc3)(C(=O)O)CC2)cc1Cl`, for which the result was inactive. Take `CC(C)(C)OC(=O)C1(CCOc2ccccc2)CCN(Cc2ccc(O)c(Cl)c2)CC1`: the outcome was inactive. The same measure for `CC(C)OC(=O)C1(CCOc2ccccc2)CCN(Cc2ccc(O)c(Cl)c2)CC1`: “inactive”; for `C=CCOc1ccc(CN2CCC(CCOc3ccccc3)(C(=O)OCC)CC2)cc1Cl`: “inactive”; for `CCNC(=O)C1(CCOc2ccccc2)CCN(Cc2ccc(O)c(Cl)c2)CC1`: “inactive”. For the compound `CCOC(=O)C1(Cc2ccccc2)CCN(Cc2ccc(O)c(Cl)c2)CC1`, the result was inactive. Consider `C/C1=C\[C@@H](O)C(C)(C)CCCC2(C)OC2C[C@@H]1OC(=O)c1ccc(O)cc1` (some centres not stated), for which the compound was classed as inactive. The result for `CCOC(=O)C1(CCOc2ccccc2)CCN(C(=O)OC(C)(C)C)CC1` reads “inactive”; that for `CCOC(=O)C1(CCOc2ccccc2)CCN(Cc2cccc(Cl)c2)CC1`, “inactive”; that for `C=CCOc1ccc(CN2CCC(CCOc3ccccc3)(C(=O)NC3CCCC3)CC2)cc1Cl`, “inactive”. The same measure for `CCOC(=O)c1c(CN2CCN(CCO)CC2)n(-c2ccccc2)c2cc(Br)c(O)cc12`: “inactive”; for `O=C(Nc1ccccc1)C1(CCOc2ccccc2)CCN(Cc2ccc(O)c(Cl)c2)CC1`: “inactive”; for `C/C1=C\C[C@H](OC(=O)c2ccc(O)cc2)/C(C)=C/[C@@H](O)C(C)(C)CCC1`: “inactive”. Consider `CCOC(=O)C1CCN(C(=O)OC(C)(C)C)CC1`, for which the compound was classed as inactive.

As for `CCOC(=O)C1(CCOc2ccccc2)CCN(Cc2ccc(OC)c(Cl)c2)CC1`, the call was inactive. As for `O=C(NC1CCCC1)C1(CCOc2ccccc2)CCN(Cc2ccc(O)c(Cl)c2)CC1`, the call was inactive. Take `C=CCOc1ccc(CN2CCC(CCOc3ccccc3)(C(=O)N(C)CC)CC2)cc1Cl`: the compound was classed as inactive. As for `CCOC(=O)C1(CCOC)CCCN(Cc2ccc(Cl)cc2)C1` (configuration not stated), the result was inactive. `CCOC(=O)C1(Cc2cccc(OC)c2)CCN(Cc2ccc(O)c(Cl)c2)CC1`: the outcome was inactive.

As to `CCOC(=O)C1(CCOC)CCN(Cc2ccc(O)c(Cl)c2)CC1`, the compound was called inactive. In the case of `CCOC(=O)C1(CCOc2ccccc2)CCN(Cc2ccc(O)c(Cl)c2)CC1`, the outcome was inactive. With `CCOC(=O)C1(CCOc2ccccc2)CCN(Cc2ccc(OC)cc2)CC1`, the outcome was inactive.

On to `CCOC(=O)C1(CCOc2ccccc2)CCN(Cc2ccc3[nH]c(=O)oc3c2)CC1`, for which the result was inactive. On to `CCOC(=O)C1(CCOc2ccccc2)CCN(Cc2ccc(O)cc2)CC1`, for which the result was inactive. As for `C=CCOc1ccc(CN2CCC(CCOc3ccccc3)(C(=O)N3CCCC3)CC2)cc1Cl`, the call was inactive.

On to `CCOC(=O)C1(CCOc2ccccc2)CCN(C(=O)c2ccc(O)c(Cl)c2)CC1`, for which the compound was called inactive.

For the origin of these results see PubChem BioAssay AID652119 (Broad Institute, 2013).
